Calls of active or inactive are those of the source. No rule for the calls is given here.
Biological target: Bifunctional epoxide hydrolase 2 (Homo sapiens) (UniProt P34913)
Experiment: sEH inhibitor concentration-response potency, dose response, biochemical, human sEH, fluorescence, Infinite200 (AID 1026)
Conditions: recombinant human sEH, fluorogenic substrate, at 0.2 µM, active compounds read high

Sequence of Bifunctional epoxide hydrolase 2 (Homo sapiens) (P34913 whole entry, looked up): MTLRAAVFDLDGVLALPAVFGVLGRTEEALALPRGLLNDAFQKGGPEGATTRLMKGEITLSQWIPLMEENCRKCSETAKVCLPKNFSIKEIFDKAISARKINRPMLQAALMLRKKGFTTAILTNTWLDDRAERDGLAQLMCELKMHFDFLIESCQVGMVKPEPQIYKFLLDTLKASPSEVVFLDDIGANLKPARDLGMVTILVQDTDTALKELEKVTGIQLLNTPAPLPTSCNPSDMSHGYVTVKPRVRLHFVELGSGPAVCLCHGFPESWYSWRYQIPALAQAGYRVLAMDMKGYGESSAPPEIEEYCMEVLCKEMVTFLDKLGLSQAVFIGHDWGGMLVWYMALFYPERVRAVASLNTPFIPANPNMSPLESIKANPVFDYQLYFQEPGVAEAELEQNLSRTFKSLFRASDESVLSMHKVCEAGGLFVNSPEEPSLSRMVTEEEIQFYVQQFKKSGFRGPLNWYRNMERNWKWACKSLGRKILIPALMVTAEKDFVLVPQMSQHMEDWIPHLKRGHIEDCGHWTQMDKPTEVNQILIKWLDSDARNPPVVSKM

inhibition, inactive:
O=C(NCc1ccccc1Cl)c1ccc(Cn2cc(C(F)(F)F)ccc2=O)cc1 52.6%
COc1ccc(C2CCCN2C(=O)Nc2ccc(Cl)cc2)cc1OC (stereo unspecified) 71.3%
COC(=O)[C@@H](NC(=O)NCc1ccccc1Cl)C(C)C 61.5%
O=C(NCc1ccc(N2CCCC2=O)cc1)NC1CCCCC1 47.5%
CCc1c(C)nc2ncnn2c1N1CCC(C(=O)Nc2ccc(C)cc2)CC1 44.3%
O=C(NC1CCCCC1)N1CCCC(c2nc(-c3cccs3)no2)C1 (stereo unspecified) 65.8%
CC(Cc1cccs1)NC(=O)NC1CCCCC1 (stereo unspecified) 57.2%
Cc1cc2nc(-c3ccc(SCC(=O)N4CCc5ccccc54)nc3)[nH]c2cc1C 56.7%
Cc1noc(C)c1COc1cccc(C(=O)NCc2ccccc2Cl)c1 52.4%
O=C(Nc1cnn(Cc2ccccc2)c1)NC12CC3CC(CC(C3)C1)C2 59.3%
CC(C)CN1C(=O)c2ccc(C(=O)NCc3ccc4c(c3)OCO4)cc2C1=O 56%
C/C(=N\NC(=O)Cc1cccn1C)c1cccc2ccccc12 40.4%
CCN(CCCNC(=O)C1CCN(S(=O)(=O)N2CCC3(CC2)OCCO3)CC1)c1ccccc1 53.8%
COc1ccc(/C=N/NC(=O)c2ccc(COc3ccccc3Cl)o2)cc1 55.4%
CC1CC(C)CN(C(=O)c2ccc3c(=O)n(Cc4ccc5c(c4)OCO5)c(=S)[nH]c3c2)C1 (stereo unspecified) 54.3%
Cc1ccc(-n2nnnc2SCC(=O)NCCC2=CCCCC2)c(C)c1 41.9%

— PubChem BioAssay AID1026 (Columbia University Molecular Screening Center, 2008)
